Structures are written as SMILES. Compounds without any hit were thinned out: in the full panel of roughly 83,000, 20% have a hit.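 A percent growth of 40 corresponds to 60% growth inhibition; 0 means no net growth; -100 means all cells died. Active threshold: below 10.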 A number with no mark means an inactive call. The source made the active and inactive calls.

Some test systems named below: NCI-H23 lung; NCI-H322M lung; NCI-H522 lung; MDA-MB-231 breast; PC-3 prostate; LOX IMVI melanoma; MOLT-4 leukemia; SR leukemia; RPMI-8226 leukemia; IGROV1 ovarian; T-47D breast; SW-620 colon; KM12 colon; HOP-92 NSCLC; COLO 205 colon; MDA-MB-435 melanoma; HCC-2998 colon; HCT-116 colon.
Assay in all cases: NCI-60 one-dose screen, 48 h (100 = growth as untreated, 0 = no growth, -100 = all killed)
Holding throughout (conditions): 10 µM

In the case of `COC(=O)C[C@](O)(CCCC(C)C)C(=O)O[C@H]1C(OC)=C[C@@]23CCCN2CCc2cc4c(cc2[C@@H]13)OCO4`, the growth in the assay on NCI-H23 lung is -25% (active); with NCI-H322M lung, 25.4%; in the assay with NCI-H522 lung, -59.4% (active); in the assay on MDA-MB-231 breast, 7.43% (active); with PC-3 prostate, 1.16% (active); in the assay with LOX IMVI melanoma, -66.6% (active). Moreover, the growth is 1.41% (active) with MOLT-4 leukemia; -24.8% (active) in the assay with SR leukemia; -20.7% (active) in the assay on RPMI-8226 leukemia; 8.76% (active) with IGROV1 ovarian; 2.21% (active) in the assay with T-47D breast; -10.5% (active) in the assay on SW-620 colon. Besides, in the assay with KM12 colon, the growth was 0.453% (active).

With `O=C(/C=C/c1ccc(Cl)cc1Cl)c1nc2ccccc2n1Cc1ccc(F)cc1`, the growth in the assay with NCI-H322M lung is 69.7%; in the assay on HOP-92 NSCLC it was 36.6%; with COLO 205 colon, 83.6%; in the assay on MOLT-4 leukemia, 4.16% (active); with SR leukemia, -1.72% (active); in the assay on KM12 colon, 53%.

Regarding `CC[C@]12C=CCN3CC[C@@]4(c5ccc(OC)cc5N(C)[C@H]4[C@@](O)(C(=O)OC)[C@@H]1OC(=O)CCC[P+](c1ccc(F)cc1)(c1ccc(F)cc1)c1ccc(F)cc1)[C@@H]32`, the growth in the assay with NCI-H23 lung is 35.5%; with MDA-MB-231 breast it was 22%; with PC-3 prostate, 16.7%; with LOX IMVI melanoma, 31%; in the assay on MOLT-4 leukemia, 37.1%; in the assay with SR leukemia, 42.6%. The growth in the assay on RPMI-8226 leukemia was 24.4%; with T-47D breast it was 10.4%; in the assay on MDA-MB-435 melanoma, 6.69% (active); with SW-620 colon, 45.3%; with KM12 colon, 21.3%.

As to `CCC[Se]C(=O)c1ccc(C(=O)[Se]CCC)s1`, the growth with NCI-H23 lung is -49.2% (active); in the assay on HOP-92 NSCLC, -57.8% (active); in the assay with NCI-H522 lung, 17.9%; in the assay on PC-3 prostate it was 4.67% (active); in the assay with MOLT-4 leukemia, 7.32% (active); in the assay with SR leukemia, 18.5%. The growth in the assay on RPMI-8226 leukemia was -5.8% (active); with IGROV1 ovarian, -67.3% (active); in the assay with MDA-MB-435 melanoma, -61% (active); in the assay with HCC-2998 colon, -8.78% (active).

With `COc1ccc(OC)c(/C=C/C(=O)c2nc3ccccc3n2Cc2ccc(F)cc2)c1`, the growth in the assay with NCI-H23 lung is -49.1% (active); with HOP-92 NSCLC, -11% (active); in the assay on COLO 205 colon, -58.3% (active); in the assay on MOLT-4 leukemia it was -6.12% (active); with SR leukemia it was -8.46% (active); with RPMI-8226 leukemia it was -36.8% (active). In addition, the results for the growth in the assay with MDA-MB-435 melanoma and in the assay on HCT-116 colon were -46.9% (active) and -91.1% (active), respectively.

The record behind these values is PubChem BioAssay (NCI).
